Test results taken from PubChem BioAssay AID1159580 (chemical genetic matrix, 2015).
Several values for one entry are separate records, joined by “and”; a condition that tells them apart may be missing. Equal values may be shown once. Among all 5,500 compounds or so, about 2,000 (36%) were called active. About 18% were inconclusive and are not listed. Cut-off read from the data, not from the text of the source: active = normalized growth mostly below about 0.91 (no sharp cut-off); inconclusive = no clear call, values can overlap the other calls; inactive = mostly above about 0.92. The list shows a part of the results.

Assay: chemical genetic growth profiling, strain panel (AID 1159580);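 note: tested at 20 µM; growth read once vehicle control cultures reached saturation at 30 °C; 1 = growth at the plate median or of vehicle wells; lower values mean less growth of the strain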
Settings: S. cerevisiae deletion strains, growth OD

Measured: normalized growth

CC(C)=CC1C(C(=O)OCc2cccc(Oc3ccccc3)c2)C1(C)C (configuration not stated)
inactive: locus YAL021C, strain ccr4, hits give low values 1.01 | locus YAL026C, strain drs2, hits give low values 1.02 | locus YAL030W, strain snc1, hits give low values 1.01 | locus YBL061C, strain skt5, hits give low values 1.01 | locus YBR009C, strain hhf1, hits give low values 1.01 | locus YBR021W, strain FUR4, hits give low values 0.998 | locus YBR023C, strain chs3, hits give low values 1.01 | locus YBR171W, strain sec66, hits give low values 1.02 | locus YBR229C, strain ROT2, hits give low values 0.947 | locus YBR231C, strain swc5, hits give low values 0.994 | locus YBR279W, strain paf1, hits give low values 1 | locus YCL011C, strain gbp2, hits give low values 1.01 | locus YCL016C, strain dcc1, hits give low values 1.01 | locus YCL029C, strain bik1, hits give low values 0.972 | locus YCL069W, strain vba3, hits give low values 1.01 | locus YCR088W, strain abp1, hits give low values 1.01 | locus YDL005C, strain med2, hits give low values 1.01 | locus YDL035C, strain GPR1, hits give low values 0.965 | locus YDL040C, strain nat1, hits give low values 1 | locus YDL074C, strain BRE1, hits give low values 1.01 | locus YDL101C, strain DUN1, hits give low values 0.997 | locus YDL185W, strain tfp1, hits give low values 0.968 | locus YDL192W, strain arf1, hits give low values 0.987 | locus YDR001C, strain nth1, hits give low values 1.01 | locus YDR069C, strain doa4, hits give low values 0.99 | locus YDR101C, strain arx1, hits give low values 0.967 | locus YDR137W, strain rgp1, hits give low values 0.993 | locus YDR150W, strain NUM1, hits give low values 0.993 | locus YDR159W, strain sac3, hits give low values 1.02 | locus YDR162C, strain NBP2, hits give low values 0.964 | locus YDR195W, strain ref2 0.98 | locus YDR297W, strain sur2, hits give low values 1 | locus YDR318W, strain mcm21, hits give low values 0.986 | locus YDR334W, strain swr1, hits give low values 1.01 | locus YDR335W, strain msn5, hits give low values 1.02 | locus YDR388W, hits give low values 0.983 | locus YDR392W, strain spt3, hits give low values 1.02 | locus YDR502C, strain sam2, hits give low values 0.992 | locus YEL003W, strain gim4, hits give low values 1.01 | locus YEL037C, strain rad23, hits give low values 1.01 | locus YEL061C, strain CIN8 (second series), hits give low values 1.01 | locus YEL061C, strain CIN8, hits give low values 0.995 | locus YER015W, strain faa2, hits give low values 1.01 | locus YER016W, strain bim1, hits give low values 1.01 | locus YER110C, hits give low values 0.978 | locus YER111C, strain swi4, hits give low values 1.01 | locus YER155C, strain BEM2 (second series), hits give low values 1.02 | locus YER155C, strain BEM2, hits give low values 0.998 | locus YER167W, strain BCK2, hits give low values 0.99 | locus YFR010W, strain ubp6, hits give low values 0.997 | locus YGL078C, strain dbp3, hits give low values 0.987 | locus YGL086W, strain mad1, hits give low values 0.996 | locus YGL167C, strain pmr1, hits give low values 1.02 | locus YGL173C, strain kem1, hits give low values 1 | locus YGL227W, strain vid30, hits give low values 1.01 | locus YGL240W, strain doc1, hits give low values 1.03 | locus YGL248W, strain PDE1, hits give low values 1.01 | locus YGL253W, strain hxk2, hits give low values 1.01 | locus YGR078C, strain PAC10, hits give low values 1.01 | locus YGR135W, strain pre9, hits give low values 0.982 | locus YGR229C, strain SMI1, hits give low values 0.99 | locus YGR252W, strain gcn5, hits give low values 0.991 | locus YHR013C, strain ard1, hits give low values 1.01 | locus YHR027C, strain rpn1, hits give low values 1.01 | locus YHR030C, strain SLT2, hits give low values 0.987 and 0.975 | locus YHR079C, strain IRE1 (second series), hits give low values 0.99 | locus YHR079C, strain IRE1, hits give low values 0.979 | locus YHR094C, strain hxt1, hits give low values 0.988 | locus YHR129C, strain ARP1, hits give low values 0.991 | locus YHR142W, strain chs7, hits give low values 1 | locus YHR200W, strain rpn10, hits give low values 0.976 | locus YIL066C, strain RNR3, hits give low values 0.96 | locus YIL073C, strain SPO22, hits give low values 1 | locus YIL125W, strain kgd1, hits give low values 0.976 | locus YIR030C, strain dcg1, hits give low values 0.982 | locus YJL092W, strain hpr5, hits give low values 1.01 | locus YJL095W, strain BCK1 (second series), hits give low values 1 | locus YJL095W, strain BCK1, hits give low values 1.06 and 0.979 | locus YJL115W, strain asf1, hits give low values 1.02 | locus YJL129C, strain trk1, hits give low values 1.03 | locus YJL134W, strain LCB3, hits give low values 0.987 | locus YJL154C, strain vps35, hits give low values 1.01 | locus YJL164C, strain tpk1, hits give low values 1.01 | locus YJL166W, strain qcr8, hits give low values 1 | locus YJL168C, strain set2, hits give low values 0.994 | locus YJL187C, strain SWE1 (second series), hits give low values 1.04 | locus YJR043C, strain POL32, hits give low values 0.971 | locus YJR066W, strain TOR1, hits give low values 0.896 | locus YKL009W, strain mrt4, hits give low values 0.977 | locus YKL068W, hits give low values 0.987 | locus YKL085W, strain MDH1 (second series), hits give low values 1 | locus YKL085W, strain MDH1, hits give low values 1 | locus YKL160W, strain elf1, hits give low values 1.02 | locus YKL190W, strain CNB1, hits give low values 0.997 | locus YKR001C, strain vps1, hits give low values 0.992 | locus YKR026C, strain gcn3, hits give low values 1.01 | locus YKR091W, strain srl3, hits give low values 1.01 | locus YLL001W, strain dnm1, hits give low values 1.02 | locus YLL026W, hits give low values 1.01 | locus YLL041C, strain sdh2, hits give low values 1.02 | locus YLR027C, strain aat2, hits give low values 1.01 | locus YLR039C, strain RIC1, hits give low values 0.972 | locus YLR058C, strain SHM2, hits give low values 0.993 | locus YLR102C, strain apc9, hits give low values 0.991 | locus YLR113W, strain HOG1, hits give low values 0.998 | locus YLR221C, strain rsa3, hits give low values 1.01 | locus YLR258W, strain gsy2, hits give low values 1.01 | locus YLR262C, strain YPT6 (second series), hits give low values 1.01 | locus YLR262C, strain YPT6, hits give low values 0.927 | locus YLR268W, strain sec22, hits give low values 0.993 | locus YLR320W, strain mms22, hits give low values 1.01 | locus YLR330W, strain CHS5, hits give low values 0.984 | locus YLR342W, strain FKS1 (second series), hits give low values 0.959 | locus YLR342W, strain FKS1, hits give low values 1.01 | locus YLR357W, strain rsc2, hits give low values 1.01 | locus YLR370C, strain arc18, hits give low values 1.03 | locus YLR371W, strain rom2, hits give low values 0.972 | locus YLR384C, strain iki3, hits give low values 1.02 | locus YLR418C, strain cdc73, hits give low values 0.985 | locus YML016C, strain PPZ1, hits give low values 0.993 | locus YML032C, strain rad52, hits give low values 0.983 | locus YML120C, strain ndi1, hits give low values 1.01 | locus YML124C, strain tub3, hits give low values 0.995 | locus YMR058W, strain fet3, hits give low values 1.02 | locus YMR078C, strain ctf18, hits give low values 0.972 | locus YMR125W, strain sto1, hits give low values 1.02 | locus YMR129W, hits give low values 1 | locus YMR205C, strain PFK2, hits give low values 0.993 | locus YMR223W, strain ubp8, hits give low values 0.983 | locus YMR231W, strain pep5, hits give low values 1.01 | locus YMR307W, strain GAS1, hits give low values 1.02 | locus YNL067W, strain RPL9B, hits give low values 1.04 | locus YNL071W, strain lat1, hits give low values 1.01 | locus YNL183C, strain NPR1, hits give low values 0.934 | locus YNL209W, strain ssb2, hits give low values 0.998 | locus YNL233W, strain BNI4, hits give low values 1.05 | locus YNL248C, strain rpa49, hits give low values 0.994 | locus YNL250W, strain rad50, hits give low values 0.982 | locus YNL271C, strain bni1, hits give low values 0.971 | locus YNL298W, strain CLA4, hits give low values 0.986 | locus YNL307C, strain MCK1, hits give low values 0.983 | locus YNL322C, strain KRE1 (second series), hits give low values 1.01 | locus YNR049C, strain mso1, hits give low values 1.01 | locus YNR052C, strain pop2, hits give low values 0.988 | locus YOL006C, strain TOP1, hits give low values 1.12 | locus YOL012C, strain htz1 1.31 | locus YOL147C, strain pex11, hits give low values 0.988 | locus YOR001W, strain rrp6, hits give low values 0.988 | locus YOR061W, strain CKA2, hits give low values 0.977 | locus YOR069W, strain VPS5, hits give low values 0.992 | locus YOR070C, strain gyp1, hits give low values 1 | locus YOR080W, strain dia2, hits give low values 1.01 | locus YOR083W, strain WHI5, hits give low values 1 | locus YOR106W, strain vam3, hits give low values 0.938 | locus YOR136W, strain idh2, hits give low values 0.996 | locus YOR144C, strain elg1, hits give low values 0.971 | locus YOR184W, strain ser1, hits give low values 0.992 | locus YOR231W, strain MKK1, hits give low values 0.989 | locus YOR265W, strain rbl2, hits give low values 0.996 | locus YOR270C, strain vph1, hits give low values 0.948 | locus YOR290C, strain snf2, hits give low values 1.02 | locus YOR316C, strain cot1, hits give low values 0.985 | locus YPL051W, strain arl3, hits give low values 0.995 | locus YPL078C, strain atp4, hits give low values 1.02 | locus YPL106C, strain sse1, hits give low values 1.04 | locus YPL240C, strain hsp82, hits give low values 1.01 | locus YPL256C, strain CLN2, hits give low values 0.995 | locus YPR119W, strain clb2, hits give low values 0.988 | locus YPR141C, strain kar3, hits give low values 0.982 | locus YPR163C, strain tif3, hits give low values 0.97 | locus YPR167C, strain met16, hits give low values 0.983 | strain wtn01, hits give low values 0.995
